Data as given in PubChem BioAssay (NCI).
Several values for one entry are separate records, joined by “and”; a condition that tells them apart may be missing. Equal entries are not always repeated. Compounds without any hit were thinned out: in the full panel of roughly 83,000, 20% have a hit.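 Interpretation: 100, growth as untreated; towards 0, rising growth inhibition; 0, no net growth; 0 to -100, cell death. Compounds scoring below 10 were considered active.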

Legend:
Experiment in all cases: NCI-60 one-dose screen, 48 h (100 = growth as untreated, 0 = no growth, -100 = all killed)
Conditions in all cases: 10 µM unless noted
HCT-15 colon = test system: HCT-15 colon
HT29 colon = test system: HT29 colon
SNB-75 CNS = test system: SNB-75 CNS
SNB-19 CNS = test system: SNB-19 CNS
U251 CNS = test system: U251 CNS
PC-3 prostate = test system: PC-3 prostate
SK-MEL-5 melanoma = test system: SK-MEL-5 melanoma
UACC-62 melanoma = test system: UACC-62 melanoma
LOX IMVI melanoma = test system: LOX IMVI melanoma
SK-MEL-28 melanoma = test system: SK-MEL-28 melanoma

Measured: growth

NCCSSC/C=C\CSSCCN
inactive: HCT-15 colon 102% | HT29 colon 106% | SNB-75 CNS 91.6% | SNB-19 CNS 105% | U251 CNS 92.1% | PC-3 prostate 78.3% | SK-MEL-5 melanoma 97.2% | UACC-62 melanoma 105% | LOX IMVI melanoma 97.5% | SK-MEL-28 melanoma 115%

O=C(NC(CSSCC(NC(=O)OCc1ccccc1)C(=O)O)C(=O)O)OCc1ccccc1 (stereo not given)
inactive: HCT-15 colon 90.9% and 98.4% | HT29 colon 92.7% and 96% | SNB-75 CNS 78.4% and 90.8% | SNB-19 CNS 93.2% and 104% | U251 CNS 84.2% and 97.5% | PC-3 prostate 90.5% and 73.1% | SK-MEL-5 melanoma 90% and 102% | UACC-62 melanoma 91.5% and 102% | LOX IMVI melanoma 103% and 95% | SK-MEL-28 melanoma 96.6% and 104%

C/C(=C\c1ccccc1)C(O)C(=O)c1nc2ccc([N+](=O)[O-])cc2[nH]c1=O (stereo not given)
inactive: HCT-15 colon 100% | HT29 colon 102% | SNB-75 CNS 88.6% | SNB-19 CNS 85.5% | U251 CNS 83.2% | PC-3 prostate 79.7% | SK-MEL-5 melanoma 82.6% | UACC-62 melanoma 72.3% | LOX IMVI melanoma 75.9% | SK-MEL-28 melanoma 112%

Cc1cc(-c2ccc(N=Nc3c(C)nn(-c4ccc(S(=O)(=O)O)cc4)c3O)c(C)c2)ccc1N=Nc1ccc(O)c(C(=O)O)c1
inactive: HCT-15 colon 97.9% | HT29 colon 115% | SNB-75 CNS 99.9% | SNB-19 CNS 99.9% | U251 CNS 99.1% | PC-3 prostate 98.2% | SK-MEL-5 melanoma 98.7% | UACC-62 melanoma 91.2% | LOX IMVI melanoma 95.4% | SK-MEL-28 melanoma 106%

CCCCC/C(C)=N\NC(N)=S
inactive: HCT-15 colon 79.4% | HT29 colon 55.3% | SNB-75 CNS 86.6% | SNB-19 CNS 105% | U251 CNS 80.2% | PC-3 prostate 89.4% | SK-MEL-5 melanoma 90% | UACC-62 melanoma 96.2% | LOX IMVI melanoma 95.6% | SK-MEL-28 melanoma 94.2%

CCCCCc1cc[n+](CC(=O)c2ccccc2)cc1
inactive: HCT-15 colon 99.4% and 103% | HT29 colon 99.7% and 105% | SNB-75 CNS 92.6% | SNB-19 CNS 93.4% and 107% | U251 CNS 103% and 105% | PC-3 prostate 85.6% and 91.1% | SK-MEL-5 melanoma 96% and 89.5% | UACC-62 melanoma 98.7% and 101% | LOX IMVI melanoma 93.8% and 98.6% | SK-MEL-28 melanoma 128% and 109%

CCN(CC)CCO/N=C1\CC(c2ccc(OC)c(OC)c2)Oc2ccccc21 (stereo not given)
inactive: HCT-15 colon 88.6% | HT29 colon 74.8% | SNB-75 CNS 68% | SNB-19 CNS 98.5% | U251 CNS 93.6% | PC-3 prostate 83% | SK-MEL-5 melanoma 93.4% | UACC-62 melanoma 107% | LOX IMVI melanoma 89.6% | SK-MEL-28 melanoma 107%

NNc1ncnc2cccc(Cl)c12
inactive: HCT-15 colon 97.8% | HT29 colon 95% | SNB-75 CNS 101% | SNB-19 CNS 103% | U251 CNS 95.4% | PC-3 prostate 93.3% | SK-MEL-5 melanoma 91% | UACC-62 melanoma 92% | LOX IMVI melanoma 94.6% | SK-MEL-28 melanoma 103%

O=c1[nH]c(=S)[nH]n1C(=S)n1[nH]c(=S)[nH]c1=O
inactive: HCT-15 colon 112% | HT29 colon 106% | SNB-75 CNS 92% | SNB-19 CNS 99.9% | U251 CNS 93.6% | PC-3 prostate 83.3% | SK-MEL-5 melanoma 93% | UACC-62 melanoma 94.4% | LOX IMVI melanoma 95.6% | SK-MEL-28 melanoma 114%

Nc1nc(N)c2cc(S(=O)(=O)c3ccccc3)ccc2n1
inactive: HCT-15 colon 27.9% and 25.6% | HT29 colon 22.9% and 15% | SNB-75 CNS 78.7% and 76.9% | SNB-19 CNS 38.4% and 49.2% | U251 CNS 30.5% and 30.8% | PC-3 prostate 42.9% and 52.7% | SK-MEL-5 melanoma 23.3% and 25.3% | UACC-62 melanoma 21.5% and 53.7% | LOX IMVI melanoma 30.6% and 19.2% | SK-MEL-28 melanoma 71% and 68.9%

COCCNC(C)=O
inactive: HCT-15 colon 100% | HT29 colon 108% | SNB-75 CNS 99.2% | SNB-19 CNS 104% | U251 CNS 98.1% | PC-3 prostate 101% | SK-MEL-5 melanoma 96.7% | UACC-62 melanoma 99.9% | LOX IMVI melanoma 105% | SK-MEL-28 melanoma 112%

O=C1C(=O)c2ccccc2C(O)=C1CC=C(Cl)Cl
inactive: HCT-15 colon 25.8% and 30.7% | HT29 colon 31.4% and 34.8% | SNB-75 CNS 54.3% and 57.4% | SNB-19 CNS 52.9% and 61.9% | U251 CNS 42.5% and 42.8% | PC-3 prostate 35.3% and 40.9% | SK-MEL-5 melanoma 48.4% and 48.1% | UACC-62 melanoma 55.7% and 60% | LOX IMVI melanoma 16.7% and 27.4% | SK-MEL-28 melanoma 70.1%

CCNCc1ccccc1
inactive: HCT-15 colon 112% | HT29 colon 98.8% | SNB-75 CNS 102% | SNB-19 CNS 109% | U251 CNS 101% | PC-3 prostate 103% | SK-MEL-5 melanoma 108% | UACC-62 melanoma 100% | LOX IMVI melanoma 97.8% | SK-MEL-28 melanoma 96.9%

CCCCNC(=O)c1ccccc1C
inactive: HCT-15 colon 93.4% | HT29 colon 102% | SNB-75 CNS 99% | SNB-19 CNS 98.2% | U251 CNS 99.3% | PC-3 prostate 88.2% | SK-MEL-5 melanoma 93.3% | UACC-62 melanoma 101% | LOX IMVI melanoma 96.9% | SK-MEL-28 melanoma 101%

CCN(CC)C(=S)SCCO
inactive: HCT-15 colon 107% | HT29 colon 99.8% | SNB-75 CNS 89.4% | SNB-19 CNS 104% | U251 CNS 98.2% | PC-3 prostate 103% | SK-MEL-5 melanoma 99.7% | UACC-62 melanoma 107% | LOX IMVI melanoma 97% | SK-MEL-28 melanoma 112%

Nc1c(Cl)cc2c(c1Br)C(=O)c1ccccc1C2=O
inactive: HCT-15 colon 88.9% | HT29 colon 100% | SNB-75 CNS 94.2% | SNB-19 CNS 88.8% | U251 CNS 95.8% | PC-3 prostate 97.7% | SK-MEL-5 melanoma 89.4% | UACC-62 melanoma 77% | LOX IMVI melanoma 94.2% | SK-MEL-28 melanoma 113%

CCOC(=O)c1ccncc1
inactive: HCT-15 colon 108% | HT29 colon 104% | SNB-75 CNS 108% | SNB-19 CNS 111% | U251 CNS 104% | PC-3 prostate 97.5% | SK-MEL-5 melanoma 95.8% | UACC-62 melanoma 101% | LOX IMVI melanoma 99% | SK-MEL-28 melanoma 110%

CC(=O)C[n+]1ccccc1Sc1ccc(Cl)cc1
inactive: HCT-15 colon 93.3% | HT29 colon 108% | SNB-75 CNS 66.1% | SNB-19 CNS 88.7% | U251 CNS 73% | PC-3 prostate 58.3% | SK-MEL-5 melanoma 90.3% | UACC-62 melanoma 84.6% | LOX IMVI melanoma 27.6% | SK-MEL-28 melanoma 100%
